Among the test systems are EKVX NSCLC; SN12C renal; UO-31 renal; ACHN renal; CAKI-1 renal; A498 renal; CCRF-CEM leukemia; MOLT-4 leukemia; SR leukemia; RPMI-8226 leukemia; OVCAR-8 ovarian; OVCAR-5 ovarian; OVCAR-4 ovarian; SK-OV-3 ovarian; IGROV1 ovarian; OVCAR-3 ovarian; HS 578T breast; NCI/ADR-RES ovarian; T-47D breast.
Common to all, as to assay: NCI-60 one-dose screen, 48 h (100 = growth as untreated, 0 = no growth, -100 = all killed)
Common to all, as to settings: 10 µM unless noted

The structures appear in SMILES notation. Compounds without any hit were thinned out: in the full panel of roughly 83,000, 20% have a hit.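 Single-concentration screen, 48 h exposure, 96-well plates. Endpoint: percent growth. Below 10 = active.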 A number with no mark means an inactive call. Activity calls are given as the source filed them.

On to `C#C[C@]1(O)CC[C@H]2[C@@H]3CC=C4c5sc(-c6ccc(F)cn6)nc5CC[C@]4(C)[C@H]3CC[C@@]21C`, for which the growth with EKVX NSCLC was 25.4%; in the assay on SN12C renal, 58.7%; with UO-31 renal, 52.7%; with ACHN renal, 47.2%; with CAKI-1 renal, 20.6%; in the assay with A498 renal, -24.7% (active). Besides, the growth with CCRF-CEM leukemia is 8.87% (active); with MOLT-4 leukemia, -7.92% (active); in the assay on SR leukemia it was -2.25% (active); with RPMI-8226 leukemia, -26% (active); in the assay with OVCAR-8 ovarian it was 42.8%; with OVCAR-5 ovarian, 59.9%. Moreover, the growth was 57.8% in the assay on OVCAR-4 ovarian; 21.2% in the assay with SK-OV-3 ovarian; 49.8% in the assay on IGROV1 ovarian; 56.2% in the assay with OVCAR-3 ovarian; -16.2% (active) in the assay with HS 578T breast; 44.8% with NCI/ADR-RES ovarian. In addition, the growth with T-47D breast is 39.9%.

For the compound `CC(=O)Oc1ccccc1C(=O)Nc1ccc(C(=O)/C=C/c2ccncc2)cc1`, the growth is 71.7% in the assay with EKVX NSCLC; 33.5% in the assay on SN12C renal; 44.4% in the assay with UO-31 renal; 0.759% (active) in the assay with ACHN renal; 62.6% with CAKI-1 renal; 100% with A498 renal. The growth with CCRF-CEM leukemia was 10.2%; in the assay with MOLT-4 leukemia, 23.1%; in the assay with SR leukemia, -15.2% (active); in the assay on RPMI-8226 leukemia, -25.8% (active); with OVCAR-8 ovarian, 82.4%; in the assay on OVCAR-5 ovarian, 64.4%. The growth with OVCAR-4 ovarian was 87.5%; in the assay on SK-OV-3 ovarian, 111%; in the assay on IGROV1 ovarian, 10.3%; with OVCAR-3 ovarian, 33.2%; in the assay with HS 578T breast, 69.5%; in the assay on NCI/ADR-RES ovarian, 91.8%. The growth in the assay on T-47D breast was 53.4%.

Regarding `Clc1ccc(Cc2nnc3sc(-c4cccnc4)nn23)cc1`, the growth was 85.2% with EKVX NSCLC; 100% in the assay with SN12C renal; 71.7% in the assay with UO-31 renal; 96.8% with ACHN renal; 84% in the assay with CAKI-1 renal; 83.9% with A498 renal. Also, the growth with CCRF-CEM leukemia was 98.9%; in the assay with MOLT-4 leukemia, 97.2%; in the assay with SR leukemia it was 91.1%; in the assay with RPMI-8226 leukemia, 97.5%; with OVCAR-8 ovarian, 96.6%; in the assay on OVCAR-5 ovarian it was 94.7%. In addition, the growth with OVCAR-4 ovarian is 94.2%; with SK-OV-3 ovarian it was 114%; with IGROV1 ovarian, 95.4%; in the assay with OVCAR-3 ovarian, 107%; in the assay on HS 578T breast, 101%; with NCI/ADR-RES ovarian it was 81.3%. Besides, the growth in the assay on T-47D breast is 89.2%.

With `[Cl][Ru].c1ccc(-c2cccc(-c3ccccn3)n2)nc1.c1ccc(-c2ccnc3c2ccc2c(-c4ccccc4)ccnc23)cc1`, the growth in the assay with EKVX NSCLC was 62.7%; in the assay with SN12C renal it was 20.1%; with UO-31 renal, 79.6%; in the assay on ACHN renal, 96.7%; with CAKI-1 renal it was 80.3%; with A498 renal, 54.9%. Further, the growth in the assay with CCRF-CEM leukemia is 38%; with MOLT-4 leukemia, 41.4%; in the assay on SR leukemia, 11%; in the assay with RPMI-8226 leukemia it was -10.5% (active); in the assay on OVCAR-8 ovarian, 68.2%; in the assay on OVCAR-5 ovarian, 68.1%. In addition, the growth with OVCAR-4 ovarian was 47.3%; with SK-OV-3 ovarian, 46.8%; in the assay with IGROV1 ovarian it was 21.4%; in the assay on OVCAR-3 ovarian it was 13.8%; in the assay on HS 578T breast, 13.4%; in the assay with NCI/ADR-RES ovarian it was 71.5%. In addition, the growth with T-47D breast was 14.2%.

As to `O=C(O)CCCCCN1C(=O)/C(=C/c2ccc(O)c(O)c2)SC1=S`, the growth was 97% in the assay on EKVX NSCLC; 98.5% in the assay with SN12C renal; 90.4% in the assay with UO-31 renal; 109% in the assay with ACHN renal; 102% in the assay with CAKI-1 renal; 101% in the assay with A498 renal. Further, the growth is 105% in the assay on CCRF-CEM leukemia; 106% in the assay on MOLT-4 leukemia; 107% in the assay on SR leukemia; 111% in the assay with RPMI-8226 leukemia; 103% in the assay on OVCAR-8 ovarian; 108% in the assay on OVCAR-5 ovarian. In addition, the growth in the assay with OVCAR-4 ovarian is 101%; in the assay on SK-OV-3 ovarian it was 124%; with IGROV1 ovarian, 106%; in the assay on OVCAR-3 ovarian, 108%; in the assay on HS 578T breast, 99.6%; in the assay on NCI/ADR-RES ovarian, 104%. Also, the growth in the assay on T-47D breast is 98%.

With `C#C[C@]1(O)CC[C@H]2[C@@H]3CC=C4c5sc(Nc6ccc(Cl)cn6)nc5CC[C@]4(C)[C@H]3CC[C@@]21C`, the growth in the assay with EKVX NSCLC is 42.3%; in the assay on SN12C renal, 79.5%; with UO-31 renal, 40%; with ACHN renal, 53.6%; in the assay on CAKI-1 renal it was 29.1%; with A498 renal it was -6.58% (active). Moreover, the growth with CCRF-CEM leukemia was 15.1%; with MOLT-4 leukemia, 2.85% (active); in the assay with SR leukemia, 7.04% (active); in the assay with RPMI-8226 leukemia, -21.2% (active); with OVCAR-8 ovarian it was 49.6%; with OVCAR-5 ovarian it was 75.8%. The growth with OVCAR-4 ovarian is 65.3%; in the assay on SK-OV-3 ovarian, 35.9%; in the assay with IGROV1 ovarian, 71.5%; in the assay with OVCAR-3 ovarian it was 74.3%; in the assay with HS 578T breast it was -2.9% (active); in the assay with NCI/ADR-RES ovarian, 54.1%. Besides, the growth in the assay with T-47D breast is 68.8%.

For `Clc1ccc2c(NCCCN3CCOCC3)c3oc4ccccc4c3nc2c1`, the growth was 62.6% in the assay with EKVX NSCLC; 29.9% with SN12C renal; 40.1% with UO-31 renal; 19.3% in the assay on ACHN renal; 30.4% in the assay on CAKI-1 renal; 33.7% with A498 renal. Also, the growth was 32.8% in the assay with CCRF-CEM leukemia; 10.6% in the assay with MOLT-4 leukemia; 8.11% (active) in the assay with SR leukemia; 23.2% with RPMI-8226 leukemia; 32.5% with OVCAR-8 ovarian; 39.6% with OVCAR-5 ovarian. Besides, the growth with OVCAR-4 ovarian was 64.8%; with SK-OV-3 ovarian it was 97.6%; in the assay on IGROV1 ovarian, 25.8%; in the assay with OVCAR-3 ovarian it was 74.2%; with HS 578T breast, 58.2%; in the assay on NCI/ADR-RES ovarian, 44.2%. Also, in the assay on T-47D breast, the growth is 76.5%.

In the case of `COc1cc2nc(-c3ccc(C(F)(F)F)cc3)cc(OCCCNCC3CCCO3)c2cc1OC` (configuration not stated), the growth with EKVX NSCLC was 61.5%; in the assay on SN12C renal it was 46.2%; in the assay with UO-31 renal, 35.9%; with ACHN renal it was 31.9%; with CAKI-1 renal, 8.44% (active); in the assay with A498 renal, 17.9%. Moreover, the growth in the assay on CCRF-CEM leukemia is 28.6%; with MOLT-4 leukemia it was 14.3%; in the assay on SR leukemia it was 8.68% (active); in the assay on RPMI-8226 leukemia it was -13.1% (active); with OVCAR-8 ovarian, 35.6%; in the assay with OVCAR-5 ovarian it was 40.6%. Moreover, the growth was 62.4% with OVCAR-4 ovarian; 86.2% with SK-OV-3 ovarian; 28.5% with IGROV1 ovarian; 65.4% in the assay on OVCAR-3 ovarian; 55.6% in the assay on HS 578T breast; 41.4% in the assay with NCI/ADR-RES ovarian. For the same compound, the growth with T-47D breast is 38%.
